# Test results: PubChem BioAssay (NCATS)
# Records with an inconclusive call do not appear. Entries that show only a call come without a potency. The source made the active and inactive calls. Calls follow the shape of the dose curve; as a rule, active = well fitted inhibition curve with a large enough effect; inconclusive = small, poorly fitted or top-dose-only effect; inactive = flat fitted curve, though single readings scatter.
# Target: Glutathione peroxidase 1 (Homo sapiens) (UniProt P07203)
# Sequence (P07203 whole entry, looked up): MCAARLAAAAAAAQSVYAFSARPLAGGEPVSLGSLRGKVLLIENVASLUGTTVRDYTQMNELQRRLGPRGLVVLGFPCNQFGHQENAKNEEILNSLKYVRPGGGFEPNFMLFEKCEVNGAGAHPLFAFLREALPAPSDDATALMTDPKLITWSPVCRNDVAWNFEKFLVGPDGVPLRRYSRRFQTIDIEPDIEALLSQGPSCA
# Experiment: Primary qHTS Assay for Inhibitors of Recombinant Selenoprotein Glutathione Peroxidase 1 (GPX1) (AID 1845191); also: nearly all actives have a fitted effect of over 65% in size
# Details: recombinant GPX1, GR-coupled NADPH fluorescence, 15 min; series mostly up to 48.8 µM
# Excerpt: Assay Provider: Elias S.J. Arner MD PhD.
# Department of Medical Biochemistry and Biophysics
# Karolinska Institutet, Solna, Stockholm, Sweden
# Selenoprotein glutathione peroxidases (GPX), like the ubiquitously expressed GPX1 and the ferroptosis modulator GPX4, enact their antioxidant activities by reducing hydroperoxides using glutathione. […] GPX1 and GPX4 inhibitors have thus shown promise as anti-cancer agents. Existing inhibitors are often promiscuous, or modulate GPX activity only indirectly, so novel direct inhibitors identified through screening against GPX1 and GPX4 could be valuable. Here, we developed optimized glutathione reductase (GR)-coupled GPX assays for the biochemical high-throughput screen (HTS) of almost 12,000 compounds with known mechanisms of action. Initial hits were triaged using a GR counter-screen, assessed for isoform specificity using a separate GPX2 assay, and were assessed for general selenocysteine-targeting activity using a thioredoxin reductase (TXNRD1) assay. With this suite of assays, we identified novel GPX1/GPX2- and GPX4-specific inhibitors and can here present a validated pipeline for future discovery research for selenoprotein-targeting agents.
# SEQUENCE No. (e.g., 1, 2, 3, etc.); […] (e.g., Cells, Incubation, Reagent, etc.); VALUE; DESCRIPTION.
# 1; Reagent 1; 3 uL; GPx1 enzyme or no enzyme control in 1536-well, black, solid Greiner assay plate.
# 2; Compound; 25 nL; Kalypsis pin tool (Wako USA) equipped with a 1536-well pin head.
# 3; Incubation; 30 min; room temperature.
# 4; Reagent 2; 1 uL; 10 nM GPX1, 1 mM GSH, 0.5 mM CHP, 0.5 mM NADPH, 100 nM GR, 0.01% BSA substrate
# 5; Detection; Fluorescence; ViewLux microplate reader, excitation 340 nm and emission 450 nm.
# 6; Incubation; 15 min; room temperature.
# 7; Detection; Fluorescence; ViewLux microplate reader, excitation 340 nm and emission 450 nm.
# NOTES (numbers refer to Sequence numbers above)
# 1. 3 uL of 16.66 nM GPX1 and 0.016% BSA in assay buffer (50 mM Tris-HCl, 2 mM EDTA (pH 7.5), 150 mM NaCl) was added to columns 3-48 of 1536-well assay plates using a BioRAPTR Flying Reagent Dispenser (Let's Go Robotics (LGR), Carlsbad, CA). A no-enzyme control (0.01% BSA in TES assay buffer) was added to columns 1-2.
# 2. 25 nL of test compounds and DMSO controls were added to each well with a pin tool (Kalypsys).
# 3. The assay plates were incubated for 30 minutes at room temperature.
# 4. 1 uL of master mix (500 nM glutathione reductase (GR), 5 mM reduced glutathione (GSH), 2.5 mM NADPH in assay buffer) was added. 1 uL of cumene hydroperoxide (CHP) ([2.5 mM] in 50% EtOH) was then added within 5 minutes to initiate the reaction. Final concentrations were: 10 nM GPX1, 1 mM GSH, 0.5 mM CHP, 0.5 mM NADPH, 100 nM GR, 0.01% BSA.
# 5. Initial fluorescence readout (t=0) at 340/450 nm was measured using a ViewLux multimodal detector (PerkinElmer, Waltham, MA).
# 7. Endpoint fluorescence readout (t=15) at 340/450 nm was measured 15 min after room temperature incubation.
row,SMILES,Potency
1,COC(=O)c1cccnc1,inactive
2,C[C@@H](c1ncncc1F)C(O)(Cn1cncn1)c1ccc(F)cc1F (stereo not given in full),inactive
3,CC(=O)Nc1ccccc1,inactive
4,CC(=O)Oc1cccc(C)c1,inactive
5,CC(=O)N(CC(O)CO)c1c(I)c(C(=O)NCC(O)CO)c(I)c(C(=O)NCC(O)CO)c1I (stereo not given),inactive
6,CC1(C)[C@@H](OC(=O)CCC(=O)O)CC[C@]2(C)[C@H]3C(=O)C=C4[C@@H]5C[C@@](C)(C(=O)O)CC[C@]5(C)CC[C@@]4(C)[C@]3(C)CC[C@@H]12,inactive
7,O=C(Cn1ccnc1[N+](=O)[O-])NCc1ccccc1,inactive
8,CC(C)C[C@@H](N)C(=O)O,inactive
9,O=C(O)c1ccc(OCCCOc2ccc(C(=O)O)cc2)cc1,inactive
10,CC[N+](CC)(CC(=O)Nc1c(C)cccc1C)Cc1ccccc1,inactive
11,O=C(c1ccccc1)C(O)c1ccccc1 (stereo not given),inactive
12,CC(=O)OC[C@H]1O[C@@](COC(C)=O)(O[C@H]2O[C@H](COC(C)=O)[C@@H](OC(C)=O)[C@H](OC(C)=O)[C@H]2OC(C)=O)[C@@H](OC(C)=O)[C@@H]1OC(C)=O,inactive
13,C[n+]1ccccc1/C=N/O,inactive
14,NS(=O)(=O)c1cc(-c2nn[nH]n2)c(NCc2cccs2)cc1Cl,inactive
15,CC(CSC(=O)c1ccccc1)C(=O)N1C[C@@H](Sc2ccccc2)C[C@H]1C(=O)O (stereo not given in full),inactive
16,C[C@@H](N)C(=O)O,inactive
17,CC(C)c1cc2c(cc1S(=O)(=O)O)[C@@]1(C)CCC[C@@](C)(C(=O)O)[C@@H]1CC2,inactive
18,Cc1ccccc1N=Nc1ccc(N=Nc2c(O)ccc3ccccc23)c(C)c1,inactive
19,CN1C(=O)CC(c2ccccc2)C1=O (stereo not given),inactive
20,Nc1ccc(C(=O)Oc2ccccc2)c(O)c1,inactive

row,SMILES,Potency
1,CC(CN(C)C)C(C)(O)Cc1ccc(Cl)cc1 (stereo not given),inactive
2,C[N+]1(C)CCCC(OC(=O)C(O)(c2ccccc2)c2ccccc2)C1 (stereo not given),inactive
3,C=CCOc1ccccc1OCC(O)CNC(C)C (stereo not given),inactive
4,CCN(CC)C(=O)c1cccc(C)c1,inactive
5,CC(C)(C)C(=O)OCOC(=O)[C@@H]1N2C(=O)[C@@H](NC(=O)[C@H](N)c3ccccc3)[C@H]2SC1(C)C,inactive
6,NCc1ccc(S(N)(=O)=O)cc1,inactive
7,CC(=O)NS(=O)(=O)c1ccc(N)cc1,inactive
8,C[C@H]1COc2c(C3(N)CC3)c(F)cc3c(=O)c(C(=O)O)cn1c23,inactive
9,O=C(O)CCCc1ccccc1,inactive
10,NS(=O)(=O)c1cc(C2(O)NC(=O)c3ccccc32)ccc1Cl (stereo not given),inactive
11,COc1ccc(O)cc1,inactive
12,Cc1c(NC(=O)c2cccnc2)c(=O)n(-c2ccccc2)n1C,inactive
13,CCOc1cc(NC(C)=O)ccc1C(=O)OC,inactive
14,CCCCCCCC(=O)OCC(COC(=O)CCCCCCC)OC(=O)CCCCCCC,inactive
15,CC1CCN(CCCC(=O)c2ccc(F)cc2)CC1,inactive
16,CCOc1ccc(C(=O)OCCN(CC)CC)cc1,inactive
17,CCCCCCCCCCCCCCCCC(C(=O)O)C(O)(CC(=O)O)C(=O)O (stereo not given),inactive
18,C=CCNC(N)=S,inactive
19,O=c1[nH]c(=O)n([C@H]2C[C@H](O)[C@@H](CO)O2)cc1I,inactive
20,CN(C(=O)c1c(O)c2ccccc2n(C)c1=O)c1ccccc1,inactive
